# Experimental data published in publication PMC7862700, “An all-to-all approach to the identification of sequence-specific readers for epigenetic DNA modifications on cytosine”.
# Key:
# Experiment in all cases: DAPPL (digital affinity profiling via proximity ligation, sequencing); 10 mM Tris-HCl pH 7.5, 50 mM NaCl, 1 mM DTT, 4% glycerol, room temperature, 30 min; GST-TFs on glutathione beads, 16-mer random dsDNA library, 0.1% formaldehyde crosslink after washing; high values mean tight binding
# FLI1 = target: T1, FLI1 (Homo sapiens, UniProt Q01543 1-452); settings: protein: recombinant; tags: N-terminal GST; dsDNA, one strand shown
# T1 sequence: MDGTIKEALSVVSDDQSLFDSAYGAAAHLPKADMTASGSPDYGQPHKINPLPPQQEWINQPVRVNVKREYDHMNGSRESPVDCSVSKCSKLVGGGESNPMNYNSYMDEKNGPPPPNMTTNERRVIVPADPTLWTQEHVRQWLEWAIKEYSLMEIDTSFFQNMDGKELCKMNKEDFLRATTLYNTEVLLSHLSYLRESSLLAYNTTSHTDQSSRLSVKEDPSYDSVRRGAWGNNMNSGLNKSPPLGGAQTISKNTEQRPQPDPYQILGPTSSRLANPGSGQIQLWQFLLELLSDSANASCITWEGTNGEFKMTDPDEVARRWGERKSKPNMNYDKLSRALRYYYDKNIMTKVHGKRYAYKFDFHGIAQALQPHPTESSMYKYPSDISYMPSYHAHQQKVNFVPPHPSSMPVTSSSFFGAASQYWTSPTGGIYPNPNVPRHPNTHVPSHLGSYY
# Summary of the method: (§1)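 In yeast, human transcription factors were expressed with a GST fusion, then pulled down on glutathione beads and given DNA barcodes. Pooled with a tag-only sample, they were exposed to 200 nmole of a 16-mer random double-stranded DNA library (Tris/NaCl/DTT/glycerol buffer, room temperature, 30 min), washed, crosslinked with 0.1% formaldehyde, proximity-ligated using BsaI/T4 ligase for 1 h at 37 °C, PCR-amplified and read on an Illumina NextSeq500. Each hexamer's frequency of reads for a factor, divided by the matching frequency for the tag-only sample, gives the binding signal.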
# ELK1 = target: T2, ELK1 (Homo sapiens, UniProt P19419 1-428); settings: protein: recombinant; tags: N-terminal GST; dsDNA, one strand shown
# T2 sequence: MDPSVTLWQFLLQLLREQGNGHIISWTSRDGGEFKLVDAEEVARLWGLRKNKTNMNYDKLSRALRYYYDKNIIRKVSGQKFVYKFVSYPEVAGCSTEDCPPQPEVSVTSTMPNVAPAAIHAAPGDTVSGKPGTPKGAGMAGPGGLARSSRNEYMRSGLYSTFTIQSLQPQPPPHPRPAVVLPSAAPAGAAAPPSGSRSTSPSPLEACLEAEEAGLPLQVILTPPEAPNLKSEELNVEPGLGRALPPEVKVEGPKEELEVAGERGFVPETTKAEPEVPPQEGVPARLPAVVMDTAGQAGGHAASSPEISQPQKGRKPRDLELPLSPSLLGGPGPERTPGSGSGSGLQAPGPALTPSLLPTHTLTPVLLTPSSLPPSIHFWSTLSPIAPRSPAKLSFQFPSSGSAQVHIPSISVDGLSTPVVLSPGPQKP
# Summary of the method: as §1
# GABPA = target: T3, GABPA (Homo sapiens, UniProt Q06546 1-454); settings: protein: recombinant; tags: N-terminal GST; dsDNA, one strand shown
# T3 sequence: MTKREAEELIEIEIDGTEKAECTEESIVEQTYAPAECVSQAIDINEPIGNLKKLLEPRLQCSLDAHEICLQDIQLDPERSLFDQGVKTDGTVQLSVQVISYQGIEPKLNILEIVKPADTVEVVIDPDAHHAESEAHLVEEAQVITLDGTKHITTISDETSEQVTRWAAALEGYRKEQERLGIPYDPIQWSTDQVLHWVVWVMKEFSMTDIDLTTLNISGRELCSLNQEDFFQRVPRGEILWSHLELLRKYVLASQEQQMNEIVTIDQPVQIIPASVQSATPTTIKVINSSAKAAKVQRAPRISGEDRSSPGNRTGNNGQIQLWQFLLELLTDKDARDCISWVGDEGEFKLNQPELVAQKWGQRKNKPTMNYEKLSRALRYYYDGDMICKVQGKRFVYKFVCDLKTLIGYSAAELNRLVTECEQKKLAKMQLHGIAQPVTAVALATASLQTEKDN
# Summary of the method: as §1
# ERG = target: T4, ERG (Homo sapiens, UniProt P11308 1-479); settings: protein: recombinant; tags: N-terminal GST; dsDNA, one strand shown
# T4 sequence: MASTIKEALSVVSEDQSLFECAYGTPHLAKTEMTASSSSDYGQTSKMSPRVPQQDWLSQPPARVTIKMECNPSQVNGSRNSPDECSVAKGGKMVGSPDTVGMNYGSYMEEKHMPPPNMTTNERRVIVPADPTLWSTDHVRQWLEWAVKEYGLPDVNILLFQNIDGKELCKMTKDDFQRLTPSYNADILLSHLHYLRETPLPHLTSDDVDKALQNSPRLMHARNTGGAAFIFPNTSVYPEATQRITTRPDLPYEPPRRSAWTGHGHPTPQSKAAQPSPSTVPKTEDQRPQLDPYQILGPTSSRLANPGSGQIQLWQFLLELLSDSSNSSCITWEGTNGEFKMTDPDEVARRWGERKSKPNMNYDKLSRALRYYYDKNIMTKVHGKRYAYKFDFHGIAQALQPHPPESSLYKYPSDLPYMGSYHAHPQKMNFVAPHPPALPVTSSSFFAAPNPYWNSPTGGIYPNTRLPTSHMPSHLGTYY
# Summary of the method: as §1
# ELF1 = ELF1 (Homo sapiens, UniProt P32519 1-619); settings: protein: recombinant; tags: N-terminal GST; dsDNA, one strand shown
# Chain of ELF1 (P32519 whole entry): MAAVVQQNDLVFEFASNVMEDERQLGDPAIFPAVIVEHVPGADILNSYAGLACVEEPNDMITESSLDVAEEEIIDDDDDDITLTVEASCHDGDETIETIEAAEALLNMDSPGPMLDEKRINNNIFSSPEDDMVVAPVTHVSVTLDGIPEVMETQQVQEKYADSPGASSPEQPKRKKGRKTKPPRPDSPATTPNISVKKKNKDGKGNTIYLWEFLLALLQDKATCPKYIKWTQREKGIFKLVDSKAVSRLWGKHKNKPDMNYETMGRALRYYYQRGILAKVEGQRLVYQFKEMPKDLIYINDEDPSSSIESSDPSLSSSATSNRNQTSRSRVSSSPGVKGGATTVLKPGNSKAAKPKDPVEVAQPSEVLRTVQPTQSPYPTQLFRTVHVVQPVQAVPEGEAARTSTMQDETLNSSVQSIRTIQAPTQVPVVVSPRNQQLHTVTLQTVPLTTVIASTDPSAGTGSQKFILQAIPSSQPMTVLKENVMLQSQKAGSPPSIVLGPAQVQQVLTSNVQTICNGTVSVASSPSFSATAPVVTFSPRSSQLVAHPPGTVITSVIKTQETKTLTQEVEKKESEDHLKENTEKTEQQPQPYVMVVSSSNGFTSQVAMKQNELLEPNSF
# Summary of the method: as §1
# EHF = target: T5, EHF (Homo sapiens, UniProt Q9NZC4 1-300); settings: protein: recombinant; tags: N-terminal GST; dsDNA, one strand shown
# T5 sequence: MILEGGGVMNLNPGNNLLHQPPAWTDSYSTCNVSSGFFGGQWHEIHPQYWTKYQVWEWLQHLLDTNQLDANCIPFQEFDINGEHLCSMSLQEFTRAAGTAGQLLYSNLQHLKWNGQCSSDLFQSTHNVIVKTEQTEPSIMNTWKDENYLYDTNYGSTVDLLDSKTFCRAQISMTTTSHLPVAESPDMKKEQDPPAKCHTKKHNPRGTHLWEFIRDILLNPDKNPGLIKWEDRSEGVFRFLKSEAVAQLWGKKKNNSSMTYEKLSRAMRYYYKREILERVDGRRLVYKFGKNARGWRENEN
# Summary of the method: as §1
# SPI1 = SPI1 (Homo sapiens, UniProt P17947 1-270); settings: protein: recombinant; tags: N-terminal GST; dsDNA, one strand shown
# Summary of the method: as §1
# SPIB = SPIB (Homo sapiens, UniProt Q01892 1-262); settings: protein: recombinant; tags: N-terminal GST; dsDNA, one strand shown
# Chain of SPIB (Q01892 whole entry): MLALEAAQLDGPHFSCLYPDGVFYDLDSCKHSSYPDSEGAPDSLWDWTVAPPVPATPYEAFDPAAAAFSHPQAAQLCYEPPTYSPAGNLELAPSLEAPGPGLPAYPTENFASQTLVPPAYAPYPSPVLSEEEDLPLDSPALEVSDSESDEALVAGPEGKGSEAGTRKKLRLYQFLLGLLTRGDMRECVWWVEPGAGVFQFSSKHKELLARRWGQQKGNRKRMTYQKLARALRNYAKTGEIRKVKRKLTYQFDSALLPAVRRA
# Summary of the method: as §1
# ELK3 = target: T6, ELK3 (Homo sapiens, UniProt P41970 1-407); settings: protein: recombinant; tags: N-terminal GST; dsDNA, one strand shown
# T6 sequence: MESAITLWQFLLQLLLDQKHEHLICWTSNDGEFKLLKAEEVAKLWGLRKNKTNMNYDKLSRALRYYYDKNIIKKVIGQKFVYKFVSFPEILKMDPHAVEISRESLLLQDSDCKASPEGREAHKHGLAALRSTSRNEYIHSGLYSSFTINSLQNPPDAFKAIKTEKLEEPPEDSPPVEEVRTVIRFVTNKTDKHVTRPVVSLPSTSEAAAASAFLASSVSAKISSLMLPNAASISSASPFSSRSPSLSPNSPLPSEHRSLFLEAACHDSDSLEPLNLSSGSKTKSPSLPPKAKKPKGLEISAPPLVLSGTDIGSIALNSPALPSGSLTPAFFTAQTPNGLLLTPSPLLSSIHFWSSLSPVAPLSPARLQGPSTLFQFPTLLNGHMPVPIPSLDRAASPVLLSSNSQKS
# Summary of the method: as §1
# FEV = target: T7, FEV (Homo sapiens, UniProt Q99581 1-238); settings: protein: recombinant; tags: N-terminal GST; dsDNA, one strand shown
# T7 sequence: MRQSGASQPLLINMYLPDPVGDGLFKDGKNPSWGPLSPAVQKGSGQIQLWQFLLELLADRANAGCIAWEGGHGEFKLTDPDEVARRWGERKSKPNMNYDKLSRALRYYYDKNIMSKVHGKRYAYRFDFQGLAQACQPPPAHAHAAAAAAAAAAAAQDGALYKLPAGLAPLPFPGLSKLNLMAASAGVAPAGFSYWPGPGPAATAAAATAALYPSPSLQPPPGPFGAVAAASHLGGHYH
# Summary of the method: as §1
# ETV5 = ETV5 (Homo sapiens, UniProt P41161 1-510); settings: protein: recombinant; tags: N-terminal GST; dsDNA, one strand shown
# Chain of ETV5 (P41161 whole entry): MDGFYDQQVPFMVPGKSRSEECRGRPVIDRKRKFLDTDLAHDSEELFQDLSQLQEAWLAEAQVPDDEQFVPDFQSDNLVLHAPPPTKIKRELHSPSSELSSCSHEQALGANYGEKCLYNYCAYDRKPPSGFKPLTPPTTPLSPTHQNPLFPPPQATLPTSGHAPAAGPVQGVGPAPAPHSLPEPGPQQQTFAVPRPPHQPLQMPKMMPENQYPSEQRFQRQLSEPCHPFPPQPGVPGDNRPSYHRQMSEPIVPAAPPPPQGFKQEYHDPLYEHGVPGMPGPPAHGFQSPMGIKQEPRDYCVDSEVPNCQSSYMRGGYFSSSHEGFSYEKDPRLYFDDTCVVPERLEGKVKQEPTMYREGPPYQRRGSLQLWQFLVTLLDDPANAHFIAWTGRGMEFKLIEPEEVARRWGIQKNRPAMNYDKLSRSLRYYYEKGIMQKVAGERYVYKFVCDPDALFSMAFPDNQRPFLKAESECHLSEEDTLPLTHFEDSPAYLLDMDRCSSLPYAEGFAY
# Summary of the method: as §1
# HSF1 = HSF1 (Homo sapiens, UniProt Q00613 1-529); settings: protein: recombinant; tags: N-terminal GST; chain copies: 3; dsDNA, one strand shown
# Chain of HSF1 (Q00613 whole entry): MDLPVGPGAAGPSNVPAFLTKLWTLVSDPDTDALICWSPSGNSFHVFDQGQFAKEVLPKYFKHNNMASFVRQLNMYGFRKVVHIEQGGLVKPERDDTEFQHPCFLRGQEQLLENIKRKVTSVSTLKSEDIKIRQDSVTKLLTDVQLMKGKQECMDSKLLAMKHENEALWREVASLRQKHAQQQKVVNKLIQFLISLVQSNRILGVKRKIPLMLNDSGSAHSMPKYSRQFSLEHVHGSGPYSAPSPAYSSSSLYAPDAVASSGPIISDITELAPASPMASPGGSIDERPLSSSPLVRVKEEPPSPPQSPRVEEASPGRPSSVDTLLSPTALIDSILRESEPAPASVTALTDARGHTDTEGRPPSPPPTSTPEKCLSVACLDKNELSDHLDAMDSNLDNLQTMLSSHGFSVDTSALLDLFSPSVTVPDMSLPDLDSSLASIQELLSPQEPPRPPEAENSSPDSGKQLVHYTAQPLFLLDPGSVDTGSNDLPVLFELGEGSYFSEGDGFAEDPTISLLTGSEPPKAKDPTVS
# Summary of the method: as §1
# SPIC = target: T8, SPIC (Homo sapiens, UniProt Q8N5J4 1-248); settings: protein: recombinant; tags: N-terminal GST; dsDNA, one strand shown
# T8 sequence: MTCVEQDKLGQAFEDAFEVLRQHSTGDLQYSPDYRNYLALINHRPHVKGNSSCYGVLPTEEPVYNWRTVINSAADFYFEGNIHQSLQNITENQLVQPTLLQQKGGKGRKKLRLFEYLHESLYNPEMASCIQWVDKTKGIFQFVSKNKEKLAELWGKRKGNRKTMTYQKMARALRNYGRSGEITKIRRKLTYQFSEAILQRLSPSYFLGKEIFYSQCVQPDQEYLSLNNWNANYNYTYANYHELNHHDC
# Summary of the method: as §1
# ELF4 = ELF4 (Homo sapiens, UniProt Q99607 1-663); settings: protein: recombinant; tags: N-terminal GST; dsDNA, one strand shown
# Chain of ELF4 (Q99607 whole entry): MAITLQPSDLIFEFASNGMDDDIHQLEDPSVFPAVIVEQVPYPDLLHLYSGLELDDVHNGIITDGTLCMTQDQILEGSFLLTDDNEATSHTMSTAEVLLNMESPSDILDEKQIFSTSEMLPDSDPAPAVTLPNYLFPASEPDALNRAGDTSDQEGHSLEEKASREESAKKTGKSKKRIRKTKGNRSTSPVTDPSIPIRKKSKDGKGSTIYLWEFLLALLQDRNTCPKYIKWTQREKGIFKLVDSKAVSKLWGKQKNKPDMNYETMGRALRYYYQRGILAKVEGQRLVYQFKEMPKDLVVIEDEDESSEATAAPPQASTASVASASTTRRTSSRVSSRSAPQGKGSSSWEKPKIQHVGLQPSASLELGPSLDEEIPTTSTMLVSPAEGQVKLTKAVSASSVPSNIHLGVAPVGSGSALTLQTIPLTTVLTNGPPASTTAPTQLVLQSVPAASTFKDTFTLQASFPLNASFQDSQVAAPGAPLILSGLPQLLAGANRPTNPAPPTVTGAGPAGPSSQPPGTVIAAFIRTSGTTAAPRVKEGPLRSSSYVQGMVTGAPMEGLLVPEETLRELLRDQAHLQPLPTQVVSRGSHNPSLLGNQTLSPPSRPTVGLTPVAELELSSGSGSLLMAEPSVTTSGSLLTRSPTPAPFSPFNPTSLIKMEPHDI
# Summary of the method: as §1
# ELK4 = target: T9, ELK4 (Homo sapiens, UniProt P28324-2 1-405); settings: protein: recombinant; tags: N-terminal GST; dsDNA, one strand shown
# T9 sequence: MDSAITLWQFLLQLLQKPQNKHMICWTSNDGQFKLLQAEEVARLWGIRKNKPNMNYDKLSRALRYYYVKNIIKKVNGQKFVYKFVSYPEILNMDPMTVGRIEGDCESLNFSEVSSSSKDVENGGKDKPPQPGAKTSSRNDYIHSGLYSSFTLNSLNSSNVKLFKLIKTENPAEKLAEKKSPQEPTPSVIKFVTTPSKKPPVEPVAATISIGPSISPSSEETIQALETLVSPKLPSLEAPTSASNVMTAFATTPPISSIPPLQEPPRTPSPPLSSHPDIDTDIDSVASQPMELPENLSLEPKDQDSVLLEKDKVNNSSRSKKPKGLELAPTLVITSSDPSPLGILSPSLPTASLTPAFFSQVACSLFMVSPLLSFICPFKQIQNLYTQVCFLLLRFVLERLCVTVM
# Summary of the method: as §1
# ETV2 = target: T10, ETV2 (Homo sapiens, UniProt O00321 1-342); settings: protein: recombinant; tags: N-terminal GST; dsDNA, one strand shown
# T10 sequence: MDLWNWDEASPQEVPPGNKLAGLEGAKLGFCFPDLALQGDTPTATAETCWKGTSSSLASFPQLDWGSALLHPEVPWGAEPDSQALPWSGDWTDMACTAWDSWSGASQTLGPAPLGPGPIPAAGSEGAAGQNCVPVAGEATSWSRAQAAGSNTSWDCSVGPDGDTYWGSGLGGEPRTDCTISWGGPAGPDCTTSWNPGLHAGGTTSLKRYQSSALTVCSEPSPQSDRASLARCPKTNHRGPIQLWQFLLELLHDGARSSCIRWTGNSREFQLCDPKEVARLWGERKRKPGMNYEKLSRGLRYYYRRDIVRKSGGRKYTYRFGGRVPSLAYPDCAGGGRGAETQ
# Summary of the method: as §1
# ELF3 = target: T11, ELF3 (Homo sapiens, UniProt P78545 1-371); settings: protein: recombinant; tags: N-terminal GST; dsDNA, one strand shown
# T11 sequence: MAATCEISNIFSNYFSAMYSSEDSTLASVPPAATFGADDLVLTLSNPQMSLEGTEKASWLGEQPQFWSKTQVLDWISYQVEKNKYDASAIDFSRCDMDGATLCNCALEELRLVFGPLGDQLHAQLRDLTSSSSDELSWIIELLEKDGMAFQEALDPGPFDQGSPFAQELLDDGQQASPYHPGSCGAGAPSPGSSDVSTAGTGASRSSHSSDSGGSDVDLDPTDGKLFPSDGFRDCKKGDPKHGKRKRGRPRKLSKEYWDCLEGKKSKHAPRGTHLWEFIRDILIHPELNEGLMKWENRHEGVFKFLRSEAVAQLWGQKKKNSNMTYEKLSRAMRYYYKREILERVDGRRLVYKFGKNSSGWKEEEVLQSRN
# Summary of the method: as §1
# CRX = CRX (Homo sapiens, UniProt O43186 1-299); settings: protein: recombinant; tags: N-terminal GST; dsDNA, one strand shown
# Chain of CRX (O43186 whole entry): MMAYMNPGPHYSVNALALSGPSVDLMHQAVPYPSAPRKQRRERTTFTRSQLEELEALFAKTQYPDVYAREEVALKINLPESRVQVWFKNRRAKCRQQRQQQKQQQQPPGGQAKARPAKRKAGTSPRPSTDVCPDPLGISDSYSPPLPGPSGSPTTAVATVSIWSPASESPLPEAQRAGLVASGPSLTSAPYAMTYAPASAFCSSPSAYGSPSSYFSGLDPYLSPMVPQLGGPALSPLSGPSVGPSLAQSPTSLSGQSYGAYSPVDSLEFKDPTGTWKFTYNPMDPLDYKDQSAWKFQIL
# Summary of the method: as §1
# ETV1 = ETV1 (Homo sapiens, UniProt P50549 1-477); settings: protein: recombinant; tags: N-terminal GST; dsDNA, one strand shown
# Chain of ETV1 (P50549 whole entry): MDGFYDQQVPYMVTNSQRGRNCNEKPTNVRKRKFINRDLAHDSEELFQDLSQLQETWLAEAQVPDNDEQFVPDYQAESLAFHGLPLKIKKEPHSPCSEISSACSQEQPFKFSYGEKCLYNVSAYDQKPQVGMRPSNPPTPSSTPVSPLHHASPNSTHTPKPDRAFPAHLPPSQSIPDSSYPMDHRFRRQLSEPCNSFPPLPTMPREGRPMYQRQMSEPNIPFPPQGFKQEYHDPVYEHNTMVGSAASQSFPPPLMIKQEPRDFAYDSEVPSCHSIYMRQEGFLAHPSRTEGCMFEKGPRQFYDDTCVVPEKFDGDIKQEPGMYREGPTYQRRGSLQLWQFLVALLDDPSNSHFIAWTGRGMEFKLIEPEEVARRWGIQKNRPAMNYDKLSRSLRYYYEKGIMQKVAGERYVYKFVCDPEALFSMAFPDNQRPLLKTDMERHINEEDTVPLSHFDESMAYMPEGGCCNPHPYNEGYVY
# Summary of the method: as §1
sequence,measurement,setting,value
TATAGT,binding signal,FLI1,"1.12 fold enrichment (6-mer frequency, TF over GST control)"
same,binding signal,ELK1,"1.1 fold enrichment (6-mer frequency, TF over GST control)"
same,binding signal,GABPA,"1.11 fold enrichment (6-mer frequency, TF over GST control)"
same,binding signal,ERG,"1.05 fold enrichment (6-mer frequency, TF over GST control)"
same,binding signal,ELF1,"1.07 fold enrichment (6-mer frequency, TF over GST control)"
same,binding signal,EHF,"1.12 fold enrichment (6-mer frequency, TF over GST control)"
same,binding signal,SPI1,"1.06 fold enrichment (6-mer frequency, TF over GST control)"
same,binding signal,SPIB,"1.04 fold enrichment (6-mer frequency, TF over GST control)"
same,binding signal,ELK3,"1.03 fold enrichment (6-mer frequency, TF over GST control)"
same,binding signal,FEV,"1.03 fold enrichment (6-mer frequency, TF over GST control)"
same,binding signal,ETV5,"1.11 fold enrichment (6-mer frequency, TF over GST control)"
same,binding signal,HSF1,"1.07 fold enrichment (6-mer frequency, TF over GST control)"
same,binding signal,SPIC,"1.09 fold enrichment (6-mer frequency, TF over GST control)"
same,binding signal,ELF4,"1.03 fold enrichment (6-mer frequency, TF over GST control)"
same,binding signal,ELK4,"1.31 fold enrichment (6-mer frequency, TF over GST control)"
same,binding signal,ETV2,"1.12 fold enrichment (6-mer frequency, TF over GST control)"
same,binding signal,ELF3,"1.28 fold enrichment (6-mer frequency, TF over GST control)"
same,binding signal,CRX,"1.34 fold enrichment (6-mer frequency, TF over GST control)"
same,binding signal,ETV1,"1.11 fold enrichment (6-mer frequency, TF over GST control)"
